Screening data: PubChem BioAssay, several laboratories
Compounds with a hit are over-represented: about 1.8% of the library has one in this group of screens.
AI-2 QS mod = modulates the Vibrio harveyi AI-2 quorum sensing system. Vibrio harveyi JMH597 AI-2 luminescence/OD600 ratio, 9 h; hits give low values; strain lacks LuxN and CqsS sensors; 0 = neutral-control median. activity change, % at 7.5 µM. hit rate 0.4% among 300,000. AID 2094; in the data active = activity change below about -75%, passing the limit was not always enough;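 note: luminescence divided by OD600 gain over 9 h not by final OD600 alone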
SUMO Mot1 rescue = inhibitors of SUMOylation pathway: yeast Mot1-301 growth rescue | S. cerevisiae Mot1-301 growth rescue, ATP luminescence, 38.5C; percent above DMSO median, 100 means doubled | growth rescue, % at 18.8 µM | hit rate 1% among 320,000;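 active = every valid replicate shows activation above 250% relative to neutral control wells; inactive = the rest, any valid replicate at or below 250%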;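 note: OY570 slx delta 5 strain wells were the positive control but not used for scaling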
Bfl-1 A1 inh = inhibitors of the anti-apoptotic protein A1, read as caspase activation; caspase activation, % (concentration not given with the values); hit rate 0.066% among 330,000; MEF A1-2A-BIM cells, Caspase-Glo 3/7 luminescence, 3 h; percent of clofoctol response, vehicle zero;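 active = over half of replicate activation scores above 10%, or exactly half above 10 with the replicate mean above 10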
aDG glyco up = increases alpha dystroglycan glycosylation; hit rate 0.22% among 360,000; Pro5-aDG cells, alpha-DG glycosylation AlphaScreen (IIH6); 0% Pro5, 100% B10-LARGE cell signal; activation, % at 10 µM; AID 624168;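 active = activation of at least 8% versus controls, or a plate z-score of at least 8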;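 note: Pro5 are CHO cells carrying HIG-tagged alpha-DG that lacks glycosylation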
ARNT TACC3 PPI = disruptors of human ARNT/TACC3 interaction; hit rate 0.66% among 390,000; AlphaScreen His-ARNT PAS-B/GST-TACC3 binding, luminescence; TACC3 fragment carries E629A point mutation; inhibition, % at 9.99 µM;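 active = mean inhibition of replicates at least 50% and at least half of replicates each reaching 50%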;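 note: 0% = complete ARNT plus TACC3 wells and 100% = ARNT alone without TACC3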
Mot1 SUMO dose = yeast SUMO pathway inhibition in dose response; shares compounds with SUMO Mot1 rescue; S. cerevisiae Mot1-301 galactose growth, ATP luminescence, 24 h; -100 = growth of slx-deleted rescue strain; growth activity, percent, % at 42 µM; 2,300 tested, under 10 active; AID 493004;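 active = Signal drops as the depositor expects, and the fitted half-maximal dose is no more than ten times the top valid tested dose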;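 note: more negative values mean stronger growth rescue toward the control strain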
Numbers without * were called inactive; u = inconclusive; x = no result shown; + = active, no number; [ ] = another dose, or the depositor's remark.

SMILES	AI-2 QS mod	SUMO Mot1 rescue	Bfl-1 A1 inh	aDG glyco up	ARNT TACC3 PPI	Mot1 SUMO dose
C[C@H](CO)N1C[C@H](C)[C@@H](CN(C)Cc2ccc(Oc3ccccc3)cc2)OCc2cnnn2CCCC1=O	x	x	x	0	0	x
CC1(C)CC(=O)c2cnc(NC(=O)CSc3nc4ccccc4o3)nc2C1	15	851*	0	0	4	1
Cc1ccc2nc(NC(=O)CNS(=O)(=O)c3ccc(Br)s3)sc2c1	17	520*	2	0	-6	0
CCS(=O)(=O)N1CCC(C(=O)NCCCN2CCN(c3ccccc3F)CC2)CC1	10	481*	1	0	-2	1
Cc1ccc(C(=O)N/C(=C/c2ccccc2)C(=O)NCC2CCCO2)cc1 (stereo not given)	4	399*	1	0	x	0
COc1ccc(NC(=O)c2ccc(NC(=O)c3nc4nc(C)cc(C)n4n3)cc2)cc1	x	x	x	0	x	x
COc1ccc(CC(=O)Oc2ccccc2C)cc1S(=O)(=O)N1CCOCC1	3	131	0	0	-1	x
CCOc1ccc(C)cc1S(=O)(=O)n1nc(C)cc1C	21	477*	0	0	0	0
CC(C)(C)OC(=O)N1CCC(C(=O)N[C@@H](Cc2ccccc2)C(=O)O)(c2ccccc2)CC1	1	29	1	0	0	x
CCOc1c(Cl)cc(CNCC(O)c2ccccc2)cc1OC (stereo not given)	6	614*	-1	0	-7	0
COc1ccc(Cl)cc1NC(=O)CN(C)C(=O)c1ccc(OCc2ccccc2)c(OC)c1	1	-7	-1	0	-5	x
Cc1nnc(SCC(=O)NCc2ccccc2Cl)[nH]c1=O	28	+	1	0	x	1
CCC(=O)Nc1ccc(S(=O)(=O)NCc2ccco2)cc1	38	659*	-1	1	-9	1
COCc1[nH][nH]c(=O)c1C=Nc1ccc(OC(F)(F)F)cc1	2	801*	0	0	1	0
O=C1c2ccccc2C(=O)c2c1cccc2-n1nnc2ccccc21	13	-23	0	0	-3	x
COCCN1C=C(C(=O)OC)C(c2cc3c(cc2Br)OCO3)C(C(=O)OC)=C1	2	557*	-1	x	x	0
C[C@@H]1CN([C@H](C)CO)C(=O)c2cccc(NC(=O)c3ccc(-c4nccs4)cc3)c2O[C@@H]1CN(C)C(=O)NC1CCCCC1	x	x	x	x	9	x
O=C(NC(=S)NNC(=O)c1ccccc1O)c1cccc([N+](=O)[O-])c1	30	368*	-1	0	77*	0
Cc1cc(NS(=O)(=O)c2ccc(NC(=O)COc3cc(C)c(Cl)c(C)c3)cc2)no1	x	9	0	0	-8	x
Cc1cccc(NC(=S)NC(=O)/C=C/c2ccco2)c1	-6	706*	1	0	x	-1
Cc1sc2ncnc(N3CCC(C(=O)NNC(=O)COc4ccccc4F)CC3)c2c1C	x	422*	0	0	1	0
COC(=O)c1ccc(/C=N/NC(=O)C(=O)NCC2CCCO2)cc1 (stereo not given)	11	731*	0	0	-5	1
CN(C)S(=O)(=O)c1ccc(C(=O)OCC(=O)NCc2ccccc2)cc1	-26	-15	1	0	-3	x
O=C(c1ccco1)N1CCN(C2CC(=O)N(c3ccc(F)c(Cl)c3)C2=O)CC1 (stereo not given)	15	551*	0	0	-3	-1
O=C(Cc1ccncc1)NCC[C@@H]1CC[C@@H](NC(=O)Nc2ccc(Cl)cc2)[C@H](CO)O1	x	x	x	x	10	x
SMILES	AI-2 QS mod	SUMO Mot1 rescue	Bfl-1 A1 inh	aDG glyco up	ARNT TACC3 PPI	Mot1 SUMO dose
CCN(CC)c1ccc2cc(-c3nc4ccccc4n3C)c(=O)oc2c1	24	7	2	1	29	x
CCCCOc1ccc(CSC(=N)N)cc1Cl	21	467*	-1	0	-9	-1
Cc1ccc(S(=O)(=O)N(C)C[C@H]2Oc3ccc(NS(=O)(=O)c4cccs4)cc3CC(=O)N([C@H](C)CO)C[C@H]2C)cc1	x	x	x	x	-7	x
Cc1c(O)ccc(C(=O)CN2C(=O)c3ccccc3C2=O)c1O	9	876*	0	0	2	2
O=C(CNCCN1CCOCC1)Nc1ccccc1Sc1ccccc1	8	-25	0	1	-3	x
C=CCn1c(-c2ccc(OC)cc2)nc2ccccc21	14	396*	1	0	-5	0
C[C@H](CO)N1C[C@H](C)[C@H](CN(C)C(=O)Nc2ccc(F)cc2)OCCCC[C@H](C)Oc2ccc(NS(=O)(=O)c3ccc(Cl)cc3)cc2C1=O	x	x	x	x	-6	x
COc1cc(Cl)ccc1OCc1cc(C(=O)N(C)Cc2cn(C)nc2C)no1	23	-3	0	0	-1	x
Cc1c(C2(O)CCCCC2)[nH]c2ccc(C#N)cc12	x	370*	0	0	-2	0
COc1ccccc1NC(=O)Cc1cccc2ccccc12	2	-5	0	0	-6	x
Cc1cc(-c2ccc(Cl)cc2Cl)c(C#N)c(=O)[nH]1	28	418*	0	0	-3	1
O=C(O)c1ccc(N/N=C/c2cccc3nccnc23)cc1	u	-15	-3	0	x	x
COC(=O)C1=C(C)N(Cc2ccccc2)C(=NCCCCO)N[C@H]1c1cccc(C(F)(F)F)c1	x	-18	1	2	0	x
CCN(CC)Cc1cc(C(=O)O)c(C)o1	17	18	u	0	-2	x
COc1cccc(/C=N/NC(=O)CCn2cnc3ccccc32)c1	6	479*	0	0	-4	0
CCNC(=O)CSc1nnc(-c2ccccc2Br)n1-c1cccc(C(F)(F)F)c1	7	20	1	0	3	x
CCN(CC)CCNC(=O)c1c(O)c2c([nH]c1=O)CCCC2	18	-4	1	0	-10	x
NC1=NC(=Nc2ccc(S(N)(=O)=O)cc2)c2ccccc21	7	419*	1	0	-1	0[21 µM]
O=C(CCCn1c(=O)[nH]c2ccsc2c1=O)Nc1ccc(F)cc1	15	-5	0	0	0	x
CCOC(=O)N1CCC(=NNc2nc(C)cc(=O)[nH]2)CC1	-3	3	0	0	7	x
O=C(CN1CCN(Cc2ccccc2)CC1)Nc1ccc(S(=O)(=O)N2CCOCC2)cc1	-7	4	1	0	-4	x
COC(=O)CNC(=O)CSc1ccccn1	14	+	2	0	-3	0
O=C(NCCc1csc(-c2ccccc2)n1)c1c(F)cccc1Cl	16	23	1	0	x	x
CCCOc1ccc(N2C(=O)CC(N3CCC(C(=O)OCC)CC3)C2=O)cc1 (stereo not given)	21	772*	0	0	-10	0
